Data reported in publication PMC7862700, “An all-to-all approach to the identification of sequence-specific readers for epigenetic DNA modifications on cytosine”.

Assays:
Assay in all cases: DAPPL (digital affinity profiling via proximity ligation, sequencing); 10 mM Tris-HCl pH 7.5, 50 mM NaCl, 1 mM DTT, 4% glycerol, room temperature, 30 min; GST-TFs on glutathione beads, 16-mer random dsDNA library, 0.1% formaldehyde crosslink after washing; high values mean tight binding
Details in all cases: protein: recombinant; tags: N-terminal GST; dsDNA, one strand shown
FLI1 = biological target: T1, FLI1 (Homo sapiens, UniProt Q01543 1-452)
T1 sequence: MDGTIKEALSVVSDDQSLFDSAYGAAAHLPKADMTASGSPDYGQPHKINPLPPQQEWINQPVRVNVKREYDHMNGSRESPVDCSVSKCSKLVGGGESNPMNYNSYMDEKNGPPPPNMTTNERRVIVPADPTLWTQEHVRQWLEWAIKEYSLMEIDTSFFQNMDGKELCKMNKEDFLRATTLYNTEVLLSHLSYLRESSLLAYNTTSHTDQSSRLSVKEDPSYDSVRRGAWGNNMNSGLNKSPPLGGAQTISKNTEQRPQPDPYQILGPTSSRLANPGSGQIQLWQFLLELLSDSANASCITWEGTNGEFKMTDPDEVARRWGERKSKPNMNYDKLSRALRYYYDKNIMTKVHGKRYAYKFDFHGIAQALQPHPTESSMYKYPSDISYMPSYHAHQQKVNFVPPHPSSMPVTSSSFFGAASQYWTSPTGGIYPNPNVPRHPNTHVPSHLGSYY
How it was run: (§1)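 Binding signal is defined as a hexamer's read frequency for one factor over its frequency for the tag-only sample. To obtain reads, GST-fused human transcription factors were expressed in yeast, captured on glutathione beads, barcoded with DNA and pooled with that sample. Pools met 200 nmole of a 16-mer random double-stranded DNA library in Tris/NaCl/DTT/glycerol buffer for 30 min at room temperature before washing, 0.1% formaldehyde crosslinking, proximity ligation (BsaI/T4 ligase, 1 h, 37 °C), PCR and Illumina NextSeq500 sequencing.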

ELK1 = biological target: T2, ELK1 (Homo sapiens, UniProt P19419 1-428)
T2 sequence: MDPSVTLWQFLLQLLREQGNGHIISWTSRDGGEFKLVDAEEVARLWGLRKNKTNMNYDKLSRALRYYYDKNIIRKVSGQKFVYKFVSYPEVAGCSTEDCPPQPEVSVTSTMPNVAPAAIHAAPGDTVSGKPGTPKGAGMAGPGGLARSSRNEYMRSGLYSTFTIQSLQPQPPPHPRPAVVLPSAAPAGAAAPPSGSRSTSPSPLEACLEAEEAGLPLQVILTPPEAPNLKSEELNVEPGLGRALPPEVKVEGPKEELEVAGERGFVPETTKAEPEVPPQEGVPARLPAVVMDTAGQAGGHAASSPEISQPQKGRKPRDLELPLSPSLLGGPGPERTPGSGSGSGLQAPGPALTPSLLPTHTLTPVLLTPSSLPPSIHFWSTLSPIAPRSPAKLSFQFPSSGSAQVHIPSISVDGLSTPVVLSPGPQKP
How it was run: as §1

GABPA = biological target: T3, GABPA (Homo sapiens, UniProt Q06546 1-454)
T3 sequence: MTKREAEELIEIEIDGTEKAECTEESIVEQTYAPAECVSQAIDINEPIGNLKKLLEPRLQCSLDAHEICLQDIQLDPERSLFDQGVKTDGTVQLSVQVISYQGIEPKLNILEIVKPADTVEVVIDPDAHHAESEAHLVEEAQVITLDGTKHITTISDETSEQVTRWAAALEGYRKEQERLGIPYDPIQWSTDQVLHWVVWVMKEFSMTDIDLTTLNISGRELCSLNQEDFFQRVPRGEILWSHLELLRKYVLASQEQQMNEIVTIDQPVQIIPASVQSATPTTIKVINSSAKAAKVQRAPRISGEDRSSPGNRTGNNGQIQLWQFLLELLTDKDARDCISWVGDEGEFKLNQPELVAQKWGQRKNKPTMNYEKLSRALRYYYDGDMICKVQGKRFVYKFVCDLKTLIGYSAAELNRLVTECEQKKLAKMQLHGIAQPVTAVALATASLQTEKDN
How it was run: as §1

ERG = biological target: T4, ERG (Homo sapiens, UniProt P11308 1-479)
T4 sequence: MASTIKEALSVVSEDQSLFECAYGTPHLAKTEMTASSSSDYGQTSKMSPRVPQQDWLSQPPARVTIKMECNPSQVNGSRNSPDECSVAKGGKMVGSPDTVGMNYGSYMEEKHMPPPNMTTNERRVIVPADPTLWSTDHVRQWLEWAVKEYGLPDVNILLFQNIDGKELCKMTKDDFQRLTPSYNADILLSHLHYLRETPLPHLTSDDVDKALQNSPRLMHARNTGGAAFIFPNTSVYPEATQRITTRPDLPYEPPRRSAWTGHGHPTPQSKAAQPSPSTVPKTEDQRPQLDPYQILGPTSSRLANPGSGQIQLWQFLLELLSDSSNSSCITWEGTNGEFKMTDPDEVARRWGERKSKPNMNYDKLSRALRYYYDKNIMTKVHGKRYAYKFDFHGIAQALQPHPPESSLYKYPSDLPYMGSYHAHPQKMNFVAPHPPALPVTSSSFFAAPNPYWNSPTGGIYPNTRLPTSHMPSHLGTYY
How it was run: as §1

ELF1 = ELF1 (Homo sapiens, UniProt P32519 1-619)
How it was run: as §1

SPI1 = SPI1 (Homo sapiens, UniProt P17947 1-270)
How it was run: as §1

SPIB = SPIB (Homo sapiens, UniProt Q01892 1-262)
How it was run: as §1

ELK3 = biological target: T5, ELK3 (Homo sapiens, UniProt P41970 1-407)
T5 sequence: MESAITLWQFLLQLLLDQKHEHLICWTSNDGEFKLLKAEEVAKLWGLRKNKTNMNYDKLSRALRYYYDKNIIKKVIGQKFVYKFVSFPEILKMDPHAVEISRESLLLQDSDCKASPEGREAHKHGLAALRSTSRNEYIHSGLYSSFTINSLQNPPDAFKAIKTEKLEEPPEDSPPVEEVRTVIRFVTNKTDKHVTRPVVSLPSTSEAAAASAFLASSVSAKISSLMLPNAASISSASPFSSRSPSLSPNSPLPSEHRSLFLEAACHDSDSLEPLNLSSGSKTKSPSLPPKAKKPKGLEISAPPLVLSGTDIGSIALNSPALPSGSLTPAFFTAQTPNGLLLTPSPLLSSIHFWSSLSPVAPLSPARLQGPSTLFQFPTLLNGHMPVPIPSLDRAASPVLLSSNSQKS
How it was run: as §1

ETV5 = ETV5 (Homo sapiens, UniProt P41161 1-510)
How it was run: as §1

SPIC = biological target: T6, SPIC (Homo sapiens, UniProt Q8N5J4 1-248)
T6 sequence: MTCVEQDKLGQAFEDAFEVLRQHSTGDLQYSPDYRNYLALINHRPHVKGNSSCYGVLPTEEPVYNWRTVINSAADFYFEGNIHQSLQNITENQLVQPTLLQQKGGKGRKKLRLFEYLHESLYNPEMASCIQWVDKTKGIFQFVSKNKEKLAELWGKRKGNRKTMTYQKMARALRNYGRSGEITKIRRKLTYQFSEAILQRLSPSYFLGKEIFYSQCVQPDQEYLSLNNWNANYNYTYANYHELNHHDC
How it was run: as §1

ETV3L = biological target: T7, ETV3L (Homo sapiens, UniProt Q6ZN32 1-361)
T7 sequence: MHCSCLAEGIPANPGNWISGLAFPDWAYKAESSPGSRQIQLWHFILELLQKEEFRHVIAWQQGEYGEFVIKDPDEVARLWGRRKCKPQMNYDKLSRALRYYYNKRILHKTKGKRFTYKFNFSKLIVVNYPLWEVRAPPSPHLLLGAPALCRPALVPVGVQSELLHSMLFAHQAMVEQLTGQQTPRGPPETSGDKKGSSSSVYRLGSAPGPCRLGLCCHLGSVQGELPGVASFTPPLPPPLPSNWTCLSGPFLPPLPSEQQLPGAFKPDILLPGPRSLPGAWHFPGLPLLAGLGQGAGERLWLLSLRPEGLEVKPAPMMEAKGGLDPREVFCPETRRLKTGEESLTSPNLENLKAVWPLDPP
How it was run: as §1

ETS2 = biological target: T8, ETS2 (Homo sapiens, UniProt P15036 1-469)
T8 sequence: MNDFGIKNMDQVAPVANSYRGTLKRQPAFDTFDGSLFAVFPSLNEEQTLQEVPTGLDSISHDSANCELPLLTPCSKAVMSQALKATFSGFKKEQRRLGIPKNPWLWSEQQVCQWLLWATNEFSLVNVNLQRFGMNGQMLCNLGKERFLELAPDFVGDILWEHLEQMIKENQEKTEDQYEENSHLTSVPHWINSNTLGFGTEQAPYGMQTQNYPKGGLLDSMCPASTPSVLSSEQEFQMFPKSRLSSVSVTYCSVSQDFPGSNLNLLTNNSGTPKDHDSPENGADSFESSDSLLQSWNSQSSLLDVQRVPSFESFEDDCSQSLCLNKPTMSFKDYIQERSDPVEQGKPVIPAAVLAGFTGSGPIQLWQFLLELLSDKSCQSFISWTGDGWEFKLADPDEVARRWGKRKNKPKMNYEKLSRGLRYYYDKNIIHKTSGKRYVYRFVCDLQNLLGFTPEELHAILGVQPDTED
How it was run: as §1

SPDEF = biological target: T9, SPDEF (Homo sapiens, UniProt O95238 1-335)
T9 sequence: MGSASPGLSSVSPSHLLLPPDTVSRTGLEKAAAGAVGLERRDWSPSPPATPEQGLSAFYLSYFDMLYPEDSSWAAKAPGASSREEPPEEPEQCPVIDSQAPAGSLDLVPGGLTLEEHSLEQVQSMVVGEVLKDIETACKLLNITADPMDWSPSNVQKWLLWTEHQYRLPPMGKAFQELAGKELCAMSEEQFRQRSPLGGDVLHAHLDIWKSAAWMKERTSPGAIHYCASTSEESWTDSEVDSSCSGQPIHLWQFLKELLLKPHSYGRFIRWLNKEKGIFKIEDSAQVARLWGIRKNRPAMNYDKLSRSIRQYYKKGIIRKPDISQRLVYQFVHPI
How it was run: as §1

ETV3 = biological target: T10, ETV3 (Homo sapiens, UniProt P41162-2 1-143)
T10 sequence: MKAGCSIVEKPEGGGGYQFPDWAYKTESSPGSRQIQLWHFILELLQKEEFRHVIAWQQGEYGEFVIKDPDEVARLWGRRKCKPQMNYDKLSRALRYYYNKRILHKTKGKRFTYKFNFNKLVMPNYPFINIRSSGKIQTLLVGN
How it was run: as §1

ETV6 = ETV6 (Homo sapiens, UniProt P41212 1-452)
How it was run: as §1

EHF = biological target: T11, EHF (Homo sapiens, UniProt Q9NZC4 1-300)
T11 sequence: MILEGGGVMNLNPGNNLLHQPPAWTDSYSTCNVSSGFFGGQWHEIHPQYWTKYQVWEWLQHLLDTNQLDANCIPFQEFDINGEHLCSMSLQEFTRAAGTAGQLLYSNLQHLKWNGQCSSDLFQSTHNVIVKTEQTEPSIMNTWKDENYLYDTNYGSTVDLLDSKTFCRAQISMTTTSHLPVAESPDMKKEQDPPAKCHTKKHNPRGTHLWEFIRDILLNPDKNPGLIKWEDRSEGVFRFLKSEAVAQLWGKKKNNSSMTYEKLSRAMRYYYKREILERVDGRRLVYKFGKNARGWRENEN
How it was run: as §1

FEV = biological target: T12, FEV (Homo sapiens, UniProt Q99581 1-238)
T12 sequence: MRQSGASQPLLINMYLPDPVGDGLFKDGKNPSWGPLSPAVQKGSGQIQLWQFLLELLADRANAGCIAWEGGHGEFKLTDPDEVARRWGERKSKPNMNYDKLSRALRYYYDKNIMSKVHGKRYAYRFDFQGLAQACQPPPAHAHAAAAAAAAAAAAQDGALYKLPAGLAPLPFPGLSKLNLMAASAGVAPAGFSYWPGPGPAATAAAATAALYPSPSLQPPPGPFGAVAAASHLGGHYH
How it was run: as §1

ETV1 = ETV1 (Homo sapiens, UniProt P50549 1-477)
How it was run: as §1

ETV5, sequence (P41161 whole entry): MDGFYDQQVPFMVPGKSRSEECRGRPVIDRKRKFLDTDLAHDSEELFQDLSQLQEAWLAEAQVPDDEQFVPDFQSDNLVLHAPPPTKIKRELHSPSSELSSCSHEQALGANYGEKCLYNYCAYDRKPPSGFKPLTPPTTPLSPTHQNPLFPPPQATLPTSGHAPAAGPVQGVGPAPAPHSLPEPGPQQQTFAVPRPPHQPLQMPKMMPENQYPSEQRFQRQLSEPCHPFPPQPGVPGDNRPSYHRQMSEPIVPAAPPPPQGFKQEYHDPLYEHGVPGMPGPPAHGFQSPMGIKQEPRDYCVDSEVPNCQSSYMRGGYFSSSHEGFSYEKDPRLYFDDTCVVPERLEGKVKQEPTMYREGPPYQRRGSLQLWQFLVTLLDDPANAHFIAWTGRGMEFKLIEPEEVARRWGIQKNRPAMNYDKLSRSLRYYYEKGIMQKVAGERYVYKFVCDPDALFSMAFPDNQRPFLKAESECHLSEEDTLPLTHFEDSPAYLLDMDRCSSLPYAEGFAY
SPIB, sequence (Q01892 whole entry): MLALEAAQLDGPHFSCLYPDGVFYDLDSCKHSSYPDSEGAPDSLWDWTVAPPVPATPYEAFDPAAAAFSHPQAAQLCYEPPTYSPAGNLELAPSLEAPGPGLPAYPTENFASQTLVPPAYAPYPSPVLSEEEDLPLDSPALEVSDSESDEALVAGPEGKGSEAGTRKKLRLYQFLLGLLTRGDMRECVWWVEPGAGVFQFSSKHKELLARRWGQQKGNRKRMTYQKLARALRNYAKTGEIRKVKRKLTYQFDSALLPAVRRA
ETV6, sequence (P41212 whole entry): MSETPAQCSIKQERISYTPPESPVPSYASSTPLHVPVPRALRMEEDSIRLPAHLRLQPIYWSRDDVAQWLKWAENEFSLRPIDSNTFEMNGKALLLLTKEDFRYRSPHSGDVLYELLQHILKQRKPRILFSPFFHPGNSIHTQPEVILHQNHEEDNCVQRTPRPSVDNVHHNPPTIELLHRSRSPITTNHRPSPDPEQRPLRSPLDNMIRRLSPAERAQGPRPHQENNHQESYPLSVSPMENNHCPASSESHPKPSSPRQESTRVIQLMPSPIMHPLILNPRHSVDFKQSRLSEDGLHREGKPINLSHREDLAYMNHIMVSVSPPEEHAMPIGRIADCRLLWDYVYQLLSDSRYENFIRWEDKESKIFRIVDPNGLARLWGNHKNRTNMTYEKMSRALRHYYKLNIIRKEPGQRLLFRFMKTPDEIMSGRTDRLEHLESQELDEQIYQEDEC
ELF1, sequence (P32519 whole entry): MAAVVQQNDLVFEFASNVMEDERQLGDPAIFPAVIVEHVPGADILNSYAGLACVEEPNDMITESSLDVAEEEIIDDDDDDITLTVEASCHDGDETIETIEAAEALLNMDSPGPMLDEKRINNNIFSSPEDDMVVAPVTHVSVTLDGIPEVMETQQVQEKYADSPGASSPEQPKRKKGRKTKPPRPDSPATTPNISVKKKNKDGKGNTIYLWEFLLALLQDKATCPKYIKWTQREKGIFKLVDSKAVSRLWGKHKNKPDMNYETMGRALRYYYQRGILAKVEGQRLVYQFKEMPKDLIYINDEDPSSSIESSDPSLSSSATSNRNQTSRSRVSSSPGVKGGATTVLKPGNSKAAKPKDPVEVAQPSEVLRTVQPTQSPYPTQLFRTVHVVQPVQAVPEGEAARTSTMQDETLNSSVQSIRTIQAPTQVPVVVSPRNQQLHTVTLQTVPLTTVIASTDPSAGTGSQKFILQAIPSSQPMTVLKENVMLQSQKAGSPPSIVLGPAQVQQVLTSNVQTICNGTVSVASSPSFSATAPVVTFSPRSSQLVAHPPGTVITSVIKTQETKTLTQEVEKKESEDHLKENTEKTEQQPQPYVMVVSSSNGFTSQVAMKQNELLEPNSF
ETV1, sequence (P50549 whole entry): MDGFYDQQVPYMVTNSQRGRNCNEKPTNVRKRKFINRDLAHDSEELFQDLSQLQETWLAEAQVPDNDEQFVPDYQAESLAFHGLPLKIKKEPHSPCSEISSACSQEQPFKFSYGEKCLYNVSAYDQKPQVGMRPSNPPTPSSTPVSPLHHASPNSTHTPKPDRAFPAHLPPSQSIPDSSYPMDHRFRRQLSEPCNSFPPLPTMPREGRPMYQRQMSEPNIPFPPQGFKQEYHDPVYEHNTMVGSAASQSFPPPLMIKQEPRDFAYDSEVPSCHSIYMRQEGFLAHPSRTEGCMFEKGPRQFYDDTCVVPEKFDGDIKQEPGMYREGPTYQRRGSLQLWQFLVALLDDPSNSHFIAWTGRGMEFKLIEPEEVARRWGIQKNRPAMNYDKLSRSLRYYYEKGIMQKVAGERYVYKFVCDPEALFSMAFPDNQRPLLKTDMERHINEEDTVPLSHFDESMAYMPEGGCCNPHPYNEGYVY

Sequence: ATGGCG
- binding signal (FLI1): 1 fold enrichment (6-mer frequency, TF over GST control)
- binding signal (ELK1): 1.05 fold enrichment (6-mer frequency, TF over GST control)
- binding signal (GABPA): 1.04 fold enrichment (6-mer frequency, TF over GST control)
- binding signal (ERG): 1.02 fold enrichment (6-mer frequency, TF over GST control)
- binding signal (ELF1): 1.06 fold enrichment (6-mer frequency, TF over GST control)
- binding signal (SPI1): 1.03 fold enrichment (6-mer frequency, TF over GST control)
- binding signal (SPIB): 1.01 fold enrichment (6-mer frequency, TF over GST control)
- binding signal (ELK3): 1.01 fold enrichment (6-mer frequency, TF over GST control)
- binding signal (ETV5): 1.02 fold enrichment (6-mer frequency, TF over GST control)
- binding signal (SPIC): 1.16 fold enrichment (6-mer frequency, TF over GST control)
- binding signal (ETV3L): 1.03 fold enrichment (6-mer frequency, TF over GST control)
- binding signal (ETS2): 1.11 fold enrichment (6-mer frequency, TF over GST control)
- binding signal (SPDEF): 1.02 fold enrichment (6-mer frequency, TF over GST control)
- binding signal (ETV3): 1.09 fold enrichment (6-mer frequency, TF over GST control)
- binding signal (ETV6): 1.05 fold enrichment (6-mer frequency, TF over GST control)

Sequence: CCCGGT
- binding signal (FLI1): 1.01 fold enrichment (6-mer frequency, TF over GST control)
- binding signal (ERG): 1.09 fold enrichment (6-mer frequency, TF over GST control)
- binding signal (EHF): 1.14 fold enrichment (6-mer frequency, TF over GST control)
- binding signal (SPIB): 1.01 fold enrichment (6-mer frequency, TF over GST control)
- binding signal (FEV): 1.04 fold enrichment (6-mer frequency, TF over GST control)
- binding signal (ETV5): 1.09 fold enrichment (6-mer frequency, TF over GST control)
- binding signal (SPIC): 1.07 fold enrichment (6-mer frequency, TF over GST control)
- binding signal (ETV1): 1.07 fold enrichment (6-mer frequency, TF over GST control)
- binding signal (ETV3L): 1.01 fold enrichment (6-mer frequency, TF over GST control)
- binding signal (ETS2): 1.04 fold enrichment (6-mer frequency, TF over GST control)
- binding signal (SPDEF): 1.11 fold enrichment (6-mer frequency, TF over GST control)
- binding signal (ETV3): 1.09 fold enrichment (6-mer frequency, TF over GST control)
- binding signal (ETV6): 1 fold enrichment (6-mer frequency, TF over GST control)
